Results: PubChem BioAssay

Columns and labels:
[1] = biological target: PEG-3 (UniProt Q6IN02); assay: inhibition of PEG-3 promoter-driven reporter – cell-based, HeLa, luciferase, CREF/GAPDH counter-screen panel, dose response (AID 624167); conditions: HeLa PEG-Prom luciferase reporter, overnight, CREF/GAPDH counter-screens; run 1, dose range 1, at 100 µM (top of the series)
[2] = biological target: PEG-3 (UniProt Q6IN02); assay: as above; conditions: HeLa PEG-Prom luciferase reporter, overnight, CREF/GAPDH counter-screens; run 2, dose range 1, at 100 µM (top of the series)
[3] = system: Rat fibroblasts (CREF); assay: as above; conditions: CREF/GAPDH counter-screens; run 1, dose range 1, at 100 µM (top of the series)
[4] = system: Rat fibroblasts (CREF); assay: as above; conditions: CREF/GAPDH counter-screens; run 2, dose range 1, at 100 µM (top of the series)
[5] = NFkB reporter suppression in cystic fibrosis bronchial cells – cell-based, uHTS hits, panel, cytotoxicity readout, dose response (AID 624344); conditions: CF bronchial epithelial cells, PAF-induced NFkB reporter inhibition, with PAF, run 1; at 79 µM (top of the series)
[6] = as above; conditions: CF bronchial epithelial cells, PAF-induced NFkB reporter inhibition, with PAF, run 2; at 79 µM (top of the series)
[7] = biological target: Tumor necrosis factor receptor superfamily member 10B (Homo sapiens) (UniProt O14763); assay: viability loss of caspase-8 NB7 cells with TRAIL – with/without TRAIL, luminescence panel, confirmation (AID 651596); conditions: NB7 neuroblastoma + caspase-8, TRAIL sensitization, NB7 Caspase-8, with TRAIL, mean of runs, at 10 µM, stronger effect = higher value
[8] = as above; conditions: NB7 neuroblastoma + caspase-8, without TRAIL, NB7 Caspase-8, without TRAIL, mean of runs, at 10 µM

PEG-3, sequence (Q6IN02 whole entry, looked up): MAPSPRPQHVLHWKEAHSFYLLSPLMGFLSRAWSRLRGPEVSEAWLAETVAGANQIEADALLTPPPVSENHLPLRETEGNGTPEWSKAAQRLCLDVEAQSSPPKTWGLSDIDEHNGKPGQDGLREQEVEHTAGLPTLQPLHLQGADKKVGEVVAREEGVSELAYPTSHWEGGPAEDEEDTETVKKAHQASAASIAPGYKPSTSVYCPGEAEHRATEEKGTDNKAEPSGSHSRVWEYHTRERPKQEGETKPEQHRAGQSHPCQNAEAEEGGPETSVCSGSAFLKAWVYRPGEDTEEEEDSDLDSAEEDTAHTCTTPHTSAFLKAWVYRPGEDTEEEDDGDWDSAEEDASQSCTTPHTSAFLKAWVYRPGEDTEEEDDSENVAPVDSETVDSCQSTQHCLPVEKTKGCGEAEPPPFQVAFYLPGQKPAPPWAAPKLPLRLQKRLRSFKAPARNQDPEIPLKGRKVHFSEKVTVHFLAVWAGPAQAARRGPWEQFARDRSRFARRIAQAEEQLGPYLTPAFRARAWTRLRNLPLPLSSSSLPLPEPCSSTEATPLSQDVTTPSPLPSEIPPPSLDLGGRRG
Tumor necrosis factor receptor superfamily member 10B (Homo sapiens), sequence (O14763 whole entry, looked up): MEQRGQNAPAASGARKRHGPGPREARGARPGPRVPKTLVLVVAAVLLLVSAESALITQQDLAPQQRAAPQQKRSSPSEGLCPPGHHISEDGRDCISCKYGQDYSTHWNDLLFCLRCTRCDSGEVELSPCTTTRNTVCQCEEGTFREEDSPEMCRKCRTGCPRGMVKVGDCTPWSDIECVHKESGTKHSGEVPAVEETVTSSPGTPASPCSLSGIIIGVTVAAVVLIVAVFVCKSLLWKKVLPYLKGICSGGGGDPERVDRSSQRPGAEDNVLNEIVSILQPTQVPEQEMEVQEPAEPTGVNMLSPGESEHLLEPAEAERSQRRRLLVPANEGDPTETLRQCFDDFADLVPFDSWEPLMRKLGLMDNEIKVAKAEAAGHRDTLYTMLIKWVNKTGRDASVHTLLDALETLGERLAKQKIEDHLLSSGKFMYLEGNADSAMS

`C[C@@H]1C[C@@H]([C@H](O)CC2CC(=O)NC(=O)C2)C(=O)[C@@H](C)C1` showed an inhibition [1] of 98%, an inhibition [2] of 101% and an inhibition [3] of 62.3%. It also gave an inhibition [4] of 58.2%, an inhibition [5] of 106% and an inhibition [6] of 116%.

`O=Cc1cn(Cc2ccc([N+](=O)[O-])cc2)c2ccccc12` gave an inhibition [1] of 1.6% and an inhibition [2] of 29.8%.

Molecule `Cc1c(C(=O)N2CCC3(CC2)OCCO3)sc2ncnc(N3CCN(c4ccccn4)CC3)c12` has an inhibition [1] of 97.5% and an inhibition [2] of 102%.

For `CCC1(OC(=O)CN)C(=O)OCc2c1cc1n(c2=O)Cc2cc3ccccc3nc2-1` (stereo unspecified), the inhibition [1] was 100%, the inhibition [2] was 96.5% and the inhibition [3] was 65.4%. It also gave an inhibition [4] of 72%.

In the case of `N#Cc1c(Br)n(C2OC(CO)C(O)C2O)c2ncnc(N)c12` (stereo unspecified), the inhibition [5] is reported as 106% and the inhibition [6] is reported as 107%.

`COc1cccc(C2CC3C(=O)C=CC2N3Cc2ccccc2)c1` (stereo unspecified) gave an inhibition [1] of 101% and an inhibition [2] of 100%.

`CNCC(O)c1cc(OCc2ccccc2)c(OCc2ccccc2)cc1F` (stereo unspecified) showed an inhibition [1] of 102% and an inhibition [2] of 102%.

`CC1=CC2OC3CC4OC(=O)C=CC=CC(C(C)O)OCC(O)C(C)CC(=O)OCC2(CC1O)C4(C)C31CO1` (stereo unspecified) gave an inhibition [1] of 101%, an inhibition [2] of 99.3% and an activity [7] of 92.3%. The activity [8] was 97.7%.

Molecule `C[C@@H]1O[C@@H](O[C@@H]2C=C3CCC4C(CC[C@]5(C)[C@@H](c6ccc(=O)oc6)CC[C@]45O)[C@@]3(C)CC2)[C@H](O)[C@H](O)[C@H]1O` (stereo partly specified) has an inhibition [1] of 99.3%, an inhibition [2] of 98.5% and an activity [7] of 82.2%. The activity [8] was 91.8%.

With `CCN(CCCl)c1cc(CN(C)C)cc(NC(=O)c2ccc(C(=O)Nc3cc(CN(C)C)cc(N(CC)CCCl)c3)cc2)c1` the inhibition [1] was 100%, the inhibition [2] was 101% and the inhibition [3] was 99.6%. For the same molecule, the inhibition [4] was 97.7%.

`COc1ccc(-n2c(/C=C/c3ccc(O)c(OC)c3)nc3ccccc3c2=O)cc1` showed an inhibition [1] of 101% and an inhibition [2] of 92.7%.

Molecule `CC1=CC2/C=C(\C)CCC(O)C(O)/C=C/C(=O)C23C(=O)NC(CC(C)C)C3C1C` (stereo unspecified) has an inhibition [1] of 102%, an inhibition [2] of 101% and an inhibition [3] of 100%. The inhibition [4] was 100%, the activity [7] was 95.3% and the activity [8] was 97.8%.

Molecule `CC(=O)OC(C)(C)/C=C/C(=O)C(C)(O)C1[C@H](O)C[C@@]2(C)C3CC=C4C(CC[C@@H](O)C4(C)C)[C@]3(CO)C(=O)C[C@]12C` (stereo partly specified) has an inhibition [1] of 102%, an inhibition [2] of 101% and an activity [7] of 43.7%. The activity [8] was 71.7%.

`Cc1ccc(-c2cc(-c3ccc(C)cc3)[n+](-c3ccccc3)c(-c3ccc(C)cc3)c2)cc1` showed an inhibition [1] of 101% and an inhibition [2] of 102%.

With `CC(=O)OC1(C)CC(C)C(=O)C(C(O)CC2CC(=O)NC(=O)C2)C1` (stereo unspecified) the inhibition [1] was 96.1%, the inhibition [2] was 94.4% and the inhibition [3] was 61.8%. For the same molecule, the inhibition [4] was 56.4%, the inhibition [5] was 117% and the inhibition [6] was 108%.

In the case of `C=Cc1cc(OC)c2c(c1)c(=O)oc1c2cc(OC)c2c(O)ccc(C3OC(C)C(O)C(C)(O)C3O)c21` (stereo unspecified), the inhibition [1] is reported as 101%, the inhibition [2] is reported as 102% and the inhibition [3] is reported as 25.3%. For the same molecule, the inhibition [4] was 31.8%.

With `COC(COC(N)=O)C1=C(N2CC2)C(=O)C(C)=C(N2CC2)C1=O` (stereo unspecified) the inhibition [1] was 102%, the inhibition [2] was 101% and the inhibition [3] was 100%. The inhibition [4] was 98.7%.

In the case of `COc1ccc(C[C@H]2NC[C@H](O)[C@H]2OC(C)=O)cc1`, the inhibition [5] is reported as 114% and the inhibition [6] is reported as 106%.

`COc1cc2nc(CN3CC=C(c4ccccc4)CC3)[nH]c(=O)c2cc1OC` gave an inhibition [1] of 93.8%, an inhibition [2] of 45.3% and an inhibition [3] of 38.6%. For the same molecule, the inhibition [4] was 26.4%.

Molecule `CCCCn1nnnc1C(CCSC)N1CCC(n2c(=O)[nH]c3ccccc32)CC1` (stereo unspecified) has an inhibition [1] of 72.5% and an inhibition [2] of 71.8%.

`O=C1NC(=S)N(c2ccccc2F)C(=O)/C1=C\c1cccs1` gave an inhibition [1] of 102% and an inhibition [2] of 99%.

Molecule `C[C@H]1CCCC(=O)CCC/C=C/c2cc(O)cc(O)c2C(=O)O1` has an inhibition [5] of 102% and an inhibition [6] of 114%.

In the case of `COc1ccc(-n2nnnc2C(CCSC)N2CCC(n3c(=O)[nH]c4ccccc43)CC2)cc1` (stereo unspecified), the inhibition [5] is reported as 97.9% and the inhibition [6] is reported as 108%.

Molecule `Cc1[nH]c2ccc(OC(F)(F)F)cc2c1CCNCc1cccc([N+](=O)[O-])c1` has an inhibition [1] of 101% and an inhibition [2] of 101%.

`N#Cc1ccc(Cn2cc(C=O)c3ccccc32)cc1` gave an inhibition [1] of 90.2% and an inhibition [2] of 42.5%.

Molecule `Cc1ccc(C)c(NP(=O)(Oc2ccccc2)Oc2ccccc2)c1` has an inhibition [1] of 88.2% and an inhibition [2] of 96.7%.

In the case of `CC(=O)OC1CC[C@]2(C#N)[C@H]3CC[C@]4(C)[C@H](C5C=CC(=O)O5)CCC4(O)C3CCC2(O)C1` (stereo partly specified), the inhibition [1] is reported as 98.6%, the inhibition [2] is reported as 99.5% and the inhibition [3] is reported as -10.8%. The inhibition [4] was 7.93%.

In the case of `CC[C@@H](O)C[C@H]1CCC[C@@]2(C[C@@H]3OC(=O)/C=C/[C@@](C)(O)[C@@H](O)[C@H](C)[C@@H](O)[C@H](OC4CCC(N(C)C)C(C)O4)[C@@H](O)[C@](C)(O)CCCCC/C=C/[C@@H]4CC(C)(C)O[C@@]4(O)C[C@H](O2)[C@H]3C)O1` (stereo partly specified), the inhibition [1] is reported as 98.9% and the inhibition [2] is reported as 98.9%.
